According to PubChem BioAssay (EPA / NIEHS):
Active and inactive are the calls of the source. The calls were made as follows: active = hit-call score of the fitted dose curve at least 0.9, where 1 is the maximum; inactive = score below 0.9.

Biological target: Transcription factor E2F1 (Homo sapiens) (UniProt Q01094)
Experiment: ATG_E2F_CIS: Attagene CIS-FACTORIAL HepG2 Assay for human E2F Transcription Factor 1 (AID 2282935)
Settings: HepG2 Attagene cis-reporter, E2F reporter RNA transcripts; actives raise or lower the signal
Experimental: ATG_CIS is a cell-based, multiplexed-readout assay that uses HepG2, a human liver cell line, with measurements taken at 24 hours after chemical dosing in a 24-well plate.ATG_E2F_CIS is one of 52 assay component(s) measured or calculated from the ATG_CIS assay. It is designed to make measurements of mRNA induction, a form of inducible reporter, as detected with fluorescence intensity signals by Reverse transcription polymerase chain reaction (RT-PCR) and Capillary electrophoresis technology.Data from the assay component ATG_E2F_CIS was analyzed into 1 assay endpoint. This assay endpoint, ATG_E2F_CIS, was analyzed with bidirectional fitting relative to DMSO as the negative control and baseline of activity. Using a type of inducible reporter, measures of mRNA for gain or loss-of-signal activity can be used to understand the reporter gene at the transcription factor-level as they relate to the gene E2F1. Furthermore, this assay endpoint can be referred to as a primary readout, because this assay has produced multiple assay endpoints where this one serves a reporter gene function. To generalize the intended target to other relatable targets, this assay endpoint is annotated to the dna binding intended target family, where the subfamily is E2F transcription factor.
Human liver HepG2 cells are transiently transfected with multiple reporter transcription units (MRTUs) in 6-well plates using FuGene 6 reagent (Roche; 3 ml FuGene/1 mg DNA). The MRTU constructs are regulated by a cis-regulating element (promoter). […] A major difference between the CIS and TRANS system is that in CIS activities of endogenous TFs are measured, whereas the TRANS assay evaluates changes in activities of exogenous, chimeric NR-Gal4 proteins. […] At the end of 24 hour incubation, total RNA was isolated using TriZol reagent (Invitrogen). The isolated RNA is then reverse-transcribed using oligo(dT) primer and Mo-MLV reverse transcriptase (Invitrogen) with DNAse I (Ambion) treatment for 30 min. The one-tenth of the produced cDNA was amplified by PCR using Taq DNA polymerase (Invitrogen) and two reporter sequence-specific primers. The PCR products were fluorescently labeled by primer extension with 6-arboxyfluorescein (6-FAM) 5'-labeled reporter sequence-specific primer (2 min at 95 C, 20 s at 68 C and 10 min at 72 C) and these products were digested with 5U of HpaI (New England Biolabs) for 2h at 37 C. The fragments were purified using Qiaquick PCR columns (Qiagen), analyzed on an ABI 3130xL genetic analyzer (Applied Biosystems) with peak positions identified by using a set of X-rhodamine (ROX)-labeled MapMarker1000 molecular weight standards (BioVentures). The raw capillary electrophoresis data was processed using Attagraph software (Attagene).

Chain of Transcription factor E2F1 (Homo sapiens) (Q01094 whole entry, looked up): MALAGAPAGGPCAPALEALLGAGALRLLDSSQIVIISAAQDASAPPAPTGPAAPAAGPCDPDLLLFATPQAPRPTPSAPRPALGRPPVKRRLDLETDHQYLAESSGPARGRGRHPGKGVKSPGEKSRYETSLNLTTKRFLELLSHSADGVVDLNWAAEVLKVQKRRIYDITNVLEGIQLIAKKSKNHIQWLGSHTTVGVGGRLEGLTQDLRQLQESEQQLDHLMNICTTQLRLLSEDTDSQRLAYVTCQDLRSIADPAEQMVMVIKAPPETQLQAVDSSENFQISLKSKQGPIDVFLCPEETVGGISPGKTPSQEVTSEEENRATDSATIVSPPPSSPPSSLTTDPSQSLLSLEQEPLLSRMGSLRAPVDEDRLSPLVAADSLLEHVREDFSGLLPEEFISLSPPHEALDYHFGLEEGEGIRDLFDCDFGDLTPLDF

Structure (SMILES)	outcome	AC50
O=C(O)C1C2CCC(O2)C1C(=O)O (stereo not given)	inactive	–
CCC12COCN1COC2	inactive	–
Clc1ccccc1Cl	inactive	–
Nc1ccc(N=Nc2ccccc2)cc1	inactive	–
Nc1ccc(Oc2ccc(N)cc2)cc1	inactive	–
COC(=O)Nc1nc2ccccc2[nH]1	inactive	–
OCCOCCO	inactive	–
CN(C)[C@@H]1C(=O)C(C(N)=O)=C(O)[C@@]2(O)C(=O)C3=C(O)c4c(O)cccc4[C@@](C)(O)[C@H]3C[C@@H]12	inactive	–
CNC(=O)Oc1cccc2c1OC(C)(C)C2	inactive	–
CC(C)(C)C(O)(CCc1ccc(Cl)cc1)Cn1cncn1 (stereo not given)	inactive	–
N#CC(Br)Br	inactive	–
CCCCCCCCOC(=O)c1ccc(C(=O)OCCCCCCCC)c(C(=O)OCCCCCCCC)c1	inactive	–
CCOc1cccc(C2(N3CCN(c4ccccc4)CC3)CCC(C)CC2)c1 (stereo not given)	inactive	–
CC(C)N(Cc1ccccc1)C(=O)C(C)(C)C	inactive	–
Nc1cc(Cl)cc(C(=O)O)c1Cl	inactive	–
[As]#[In]	inactive	–
CCCCC(CC)COC(=O)c1ccc(C(=O)OCC(CC)CCCC)c(C(=O)OCC(CC)CCCC)c1 (stereo not given)	inactive	–
O=[N+]([O-])C(Br)(CO)CO	inactive	–
CCOC(=O)[C@]1(c2ccccc2)Oc2ccccc2[C@@H]1N	inactive	–
Cc1ccc(N=C=O)cc1N=C=O	inactive	–

Structure (SMILES)	outcome	AC50
CC(C)(C)OOC(C)(C)CCC(C)(C)OOC(C)(C)C	inactive	–
ClC1=C(Cl)[C@]2(Cl)[C@H]3[C@H]([C@@H]4C=C[C@H]3C4)[C@@]1(Cl)C2(Cl)Cl	inactive	–
c1ccc2c(c1)oc1ccccc12	inactive	–
O=C(Nc1ccccc1)c1ccccc1I	inactive	–
c1ccc(N=Nc2ccccc2)cc1	inactive	–
CCCSC(=O)N(CCC)CCC	inactive	–
CCC(C)c1ccc(O)cc1 (stereo not given)	inactive	–
COP(=S)(OC)SCN1C(=O)c2ccccc2C1=O	inactive	–
CCCCCCCCn1sccc1=O	inactive	–
Cc1ccc(N)c(N)c1	inactive	–
Oc1ccccc1Cl	inactive	–
OCCCBr	inactive	–
Clc1ccc(Cl)c(Cl)c1	inactive	–
Nc1ccc(Cl)cc1N	inactive	–
COC(=O)c1ccccc1N	inactive	–
[Cl-].[Cl-].[Hg+2]	inactive	–
c1ccc2c(c1)-c1cccc3cccc-2c13	inactive	–
O=C(N[C@H](c1ccccc1)[C@@H]1CN2CCC1CC2)c1c(Cl)ccc(C(F)(F)F)c1Cl	inactive	–
CCN(CC)N=O	inactive	–
CC(C)(C)OOC(=O)c1ccccc1	–	158 µM (active)
